Screening results from PubChem BioAssay.
KCNQ2 inh: blocks the rat KCNQ2 potassium channel. O88943. CHO-K1 KCNQ2, FluxOR thallium flux, 20 min; hits give low values. B-score at 10 µM. 310,000 compounds, 1.1% hits. AID 2156;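 active = fluorescence ratio B-score at most minus 3 library SDs, with starting brightness B-score within 2 library SDs, cut at about -5.5 in these data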
Target sequence (O88943 whole entry, looked up): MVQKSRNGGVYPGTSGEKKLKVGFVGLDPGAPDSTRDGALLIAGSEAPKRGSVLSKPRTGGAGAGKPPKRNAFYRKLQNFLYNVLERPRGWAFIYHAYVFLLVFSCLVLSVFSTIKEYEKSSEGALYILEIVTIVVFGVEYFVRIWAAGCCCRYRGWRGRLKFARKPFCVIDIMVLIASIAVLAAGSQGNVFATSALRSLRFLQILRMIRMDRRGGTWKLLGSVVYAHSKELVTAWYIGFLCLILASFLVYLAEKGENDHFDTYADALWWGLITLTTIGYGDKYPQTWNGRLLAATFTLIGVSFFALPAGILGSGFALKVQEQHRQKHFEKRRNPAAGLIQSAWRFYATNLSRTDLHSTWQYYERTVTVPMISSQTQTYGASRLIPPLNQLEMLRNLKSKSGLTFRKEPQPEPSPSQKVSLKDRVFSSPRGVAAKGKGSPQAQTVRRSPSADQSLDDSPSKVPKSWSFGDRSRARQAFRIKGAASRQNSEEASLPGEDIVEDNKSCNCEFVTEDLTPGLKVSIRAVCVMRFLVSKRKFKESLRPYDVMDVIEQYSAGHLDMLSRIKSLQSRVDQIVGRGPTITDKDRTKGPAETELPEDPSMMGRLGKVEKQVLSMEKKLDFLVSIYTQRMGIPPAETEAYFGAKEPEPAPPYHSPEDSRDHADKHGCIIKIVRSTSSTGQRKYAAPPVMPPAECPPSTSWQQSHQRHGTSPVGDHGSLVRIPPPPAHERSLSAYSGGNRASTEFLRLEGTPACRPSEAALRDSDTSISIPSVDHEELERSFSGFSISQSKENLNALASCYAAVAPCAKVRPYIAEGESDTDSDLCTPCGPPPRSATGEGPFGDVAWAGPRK
KCNQ2 pot: enhances the rat KCNQ2 potassium channel | B-score at 10 µM | CHO-K1 KCNQ2, FluxOR thallium flux fluorescence; hits give high values | 310,000 compounds, 0.54% hits | O88943 | AID 2239;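 active = fluorescence ratio B-score at least 3 SD of library B-scores, with initial fluorescence B-score within 3 of them, cut at about 5.3 in these data; same plate scores as AID 2156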;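 also: B-score of peak minus minimum over baseline fluorescence ratio after K+ and Tl+ stimulus; positive B-score means potentiation of KCNQ2 with more thallium influx and brighter signal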
The depositor's hits bear a star. An excerpt weighted towards active compounds, which were near 1.6% of everything screened.

For CCC1=NN(C(=O)c2ccc(Br)cc2)C(O)(c2ccccc2)C1 (stereo unspecified) the results were KCNQ2 inh inactive and KCNQ2 pot 6*.
COc1ccc(NC(=O)C(=O)NNC(=O)COc2ccc(OC)cc2)cc1 was read as KCNQ2 inh inactive and KCNQ2 pot 1.8.
CCC[C@@H](CNC)NC[C@H](Cc1ccccc1)NCCCCc1ccccc1 was read as KCNQ2 inh -6* and KCNQ2 pot -6.
For CC(C)CN(/C=N/c1sc2c(c1C#N)CCCCC2)CC(C)C the results were KCNQ2 inh -6.2* and KCNQ2 pot -6.2.
Screening COc1ccc(C=O)cc1COc1ccc([N+](=O)[O-])c(C)c1 returned KCNQ2 inh -6.8* and KCNQ2 pot -6.8.
`Cc1ccc(N/C=C2\C(=O)C3(C)CCC2C3(C)C)cc1C` (stereo unspecified) gave KCNQ2 inh -6.5* and KCNQ2 pot -6.5.
O=C(Cc1ccccc1)Nc1cc(Cl)ccc1Sc1ccccc1 was read as KCNQ2 inh inactive.
CCOc1ccc(S(=O)(=O)N2CCC(C(=O)NCCN3CCOCC3)CC2)cc1C was read as KCNQ2 inh inactive and KCNQ2 pot 0.38.
`O=C(CCSc1ccccc1)Nc1nnc(-c2cccs2)o1` gave KCNQ2 inh inactive and KCNQ2 pot 0.02.
COc1ccc(S(=O)(=O)N2CCOCC2)cc1NC(=O)CSc1cccc[n+]1[O-] was read as KCNQ2 inh inactive.
Cc1cccc(C(=O)NC2CCN(CC(=O)Nc3ccccc3Cl)CC2)c1 was read as KCNQ2 inh inactive.
Screening O=C(/C=C/c1cccnc1)c1ccc(O)cc1 returned KCNQ2 inh inactive.
COc1ccc(CNCC(O)(c2ccccc2)c2ccc(F)cc2)cc1OC (stereo unspecified) was read as KCNQ2 inh inactive and KCNQ2 pot 0.98.
Screening O=C(NCc1nc2ccccc2[nH]1)c1ccccc1F returned KCNQ2 inh inactive and KCNQ2 pot 1.1.
For Cc1nn(Cc2ccccc2)c(Cl)c1C(=O)OCc1nnc(-c2ccc(Cl)cc2)o1 the results were KCNQ2 inh -6.1* and KCNQ2 pot -6.1.
CC(=O)Nc1sc2c(c1C(c1ccccn1)N1CCCC1)CCCC2 (stereo unspecified) was read as KCNQ2 inh inactive and KCNQ2 pot 1.
Screening C/C(=N\NC(=O)C1CC1)c1ccc(N2CCOCC2)cc1 returned KCNQ2 inh inactive and KCNQ2 pot 0.08.
Screening COC(=O)C(Cc1ccccc1)NC(=O)CCNC(=O)c1ccco1 (stereo unspecified) returned KCNQ2 inh inactive and KCNQ2 pot 0.2.
Screening O=C(CCS(=O)(=O)c1cccc2nonc12)NCc1ccc(Cl)cc1 returned KCNQ2 inh inactive and KCNQ2 pot 0.14.
CCN(Cc1ccccc1)C(=O)c1oc2ccc(C)cc2c1C was read as KCNQ2 inh -5.8* and KCNQ2 pot -5.8.
For Cc1cccc(C(=O)Nc2ccc(C(=O)/C=C/c3ccncc3)cc2)c1 the results were KCNQ2 inh -6* and KCNQ2 pot -6.
COc1ccc2cc(C(=O)N3CCN(c4cccc(C)c4C)CC3)[nH]c2c1 was read as KCNQ2 inh -6.2* and KCNQ2 pot -6.2.
`CC1CN(C(=O)CCC(=O)NCc2ccc(Cl)cc2)c2ccccc2S1` (stereo unspecified) gave KCNQ2 inh inactive.
For O=C(NCCc1ccccc1)C(=S)N1CCCCC1 the results were KCNQ2 inh inactive and KCNQ2 pot 0.52.
Screening CC(=O)c1c(C)[nH]c(C(=O)NNC(=O)COc2ccc(Cl)cc2C)c1C returned KCNQ2 inh -5.8* and KCNQ2 pot -5.8.
Screening Cc1ccc(Cl)cc1NC(=O)COC(=O)CC1CC2CCC1C2 (stereo unspecified) returned KCNQ2 inh inactive.
`Cc1ccc(SCC(=O)OC(C)C(=O)NCc2ccccc2)cc1` (stereo unspecified) gave KCNQ2 inh inactive.
`O=C(c1ccc2c(c1)OCO2)C1CCCN(Cc2cccc(C(F)(F)F)c2)C1` (stereo unspecified) gave KCNQ2 inh inactive.
`O=C(C1CCN(S(=O)(=O)c2c(Cl)cccc2Cl)CC1)N1CCCCCCC1` gave KCNQ2 inh inactive.
For C=CCN(CC=C)C(=S)NC(=O)c1ccc(C)c(Br)c1 the results were KCNQ2 inh inactive and KCNQ2 pot 24*.
Screening CCC(CC)C(=O)Oc1c(Sc2ccccc2[N+](=O)[O-])c(C)nn1C(C)(C)C returned KCNQ2 inh -6* and KCNQ2 pot -6.
Cc1sc2nc(CSc3ccccc3)nc(N3CCC(C(N)=O)CC3)c2c1C was read as KCNQ2 inh inactive and KCNQ2 pot 1.4.
Screening c1ccc(-c2cn(-c3ccccc3)c3ncnc(NCCCN4CCOCC4)c23)cc1 returned KCNQ2 inh -5.6* and KCNQ2 pot -5.6.
For Cc1ccc(O)c(C(=O)CC(=O)c2cccc(F)c2)c1 the results were KCNQ2 inh inactive and KCNQ2 pot 1.6.
`Cc1nn(-c2ccccc2)c2ncc(C(=O)c3cc(Cl)ccc3O)cc12` gave KCNQ2 inh inactive.
COc1ccc(C(OCC(O)CNC(C)c2ccccc2)c2ccc(OC)cc2)cc1 (stereo unspecified) was read as KCNQ2 inh inactive.
Cn1c(N2CCN(C(c3ccccc3)c3ccccc3)CC2)nc2ccccc21 was read as KCNQ2 inh -12* and KCNQ2 pot -12.
For Clc1ccccc1N1CCN(Cc2c[nH]c3ccccc23)CC1 the results were KCNQ2 inh inactive.
Screening Fc1ccc(Nc2nc(N3CCOCC3)c3ccccc3n2)cc1 returned KCNQ2 inh inactive.
For CC(c1cccs1)N(Cc1ccco1)C(=O)Nc1ccc(Cl)c(Cl)c1 (stereo unspecified) the results were KCNQ2 inh -13* and KCNQ2 pot -13.
For Cc1ccc(SCc2nc(N)nc(Nc3ccccc3C)n2)c(C)c1 the results were KCNQ2 inh inactive and KCNQ2 pot 2.7.
Screening COc1ccccc1N1CCN(S(=O)(=O)CCNC(=O)C2CCCCC2)CC1 returned KCNQ2 inh inactive and KCNQ2 pot 1.7.
For CCCCCCNS(=O)(=O)c1ccc(NC(=O)C2CCCO2)cc1 (stereo unspecified) the results were KCNQ2 inh inactive and KCNQ2 pot 1.1.
For CCCCC(=O)OCc1nc(N)nc(Nc2ccccc2C)n1 the results were KCNQ2 inh inactive and KCNQ2 pot 1.1.
CC(N=Cc1c(O)c2ccccc2oc1=O)C(=O)O (stereo unspecified) was read as KCNQ2 inh inactive.
For O=C(CCNC(=O)c1ccc(Cl)cc1)Nc1c(F)c(F)cc(F)c1F the results were KCNQ2 inh inactive and KCNQ2 pot 1.2.
For COC(=O)Cn1cnc2c(cnn2-c2ccc(C)cc2)c1=O the results were KCNQ2 inh inactive.
For CC(c1cccs1)N(C(=O)Nc1ccccc1)C1CCCCC1 (stereo unspecified) the results were KCNQ2 inh -5.9* and KCNQ2 pot -5.9.
For Cc1ccc(-c2cc(C(=O)N3CCN(c4ccc(F)cc4)CC3)c3ccccc3n2)o1 the results were KCNQ2 inh -6* and KCNQ2 pot -6.
`COc1ccc(N=Cc2cccc(C)c2O)cc1Cl` gave KCNQ2 inh inactive and KCNQ2 pot 0.04.
